Experimental data as given in ChEMBL document CHEMBL1961873, “Compounds: GSK PKIS; Assays: Nanosyn kinase panel” (2012).

Assays:
[1] = target: Sphingosine kinase 1 (Homo sapiens) (UniProt Q9NYA1); settings: at 1 µM;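 note: mean SPHK1 inhibition value reported from the GSK PKIS kinase panel screen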
[2] = target: T1, Sphingosine kinase 2 (Homo sapiens) (UniProt Q9NRA0); settings: at 0.1 µM
T1 sequence (whole entry): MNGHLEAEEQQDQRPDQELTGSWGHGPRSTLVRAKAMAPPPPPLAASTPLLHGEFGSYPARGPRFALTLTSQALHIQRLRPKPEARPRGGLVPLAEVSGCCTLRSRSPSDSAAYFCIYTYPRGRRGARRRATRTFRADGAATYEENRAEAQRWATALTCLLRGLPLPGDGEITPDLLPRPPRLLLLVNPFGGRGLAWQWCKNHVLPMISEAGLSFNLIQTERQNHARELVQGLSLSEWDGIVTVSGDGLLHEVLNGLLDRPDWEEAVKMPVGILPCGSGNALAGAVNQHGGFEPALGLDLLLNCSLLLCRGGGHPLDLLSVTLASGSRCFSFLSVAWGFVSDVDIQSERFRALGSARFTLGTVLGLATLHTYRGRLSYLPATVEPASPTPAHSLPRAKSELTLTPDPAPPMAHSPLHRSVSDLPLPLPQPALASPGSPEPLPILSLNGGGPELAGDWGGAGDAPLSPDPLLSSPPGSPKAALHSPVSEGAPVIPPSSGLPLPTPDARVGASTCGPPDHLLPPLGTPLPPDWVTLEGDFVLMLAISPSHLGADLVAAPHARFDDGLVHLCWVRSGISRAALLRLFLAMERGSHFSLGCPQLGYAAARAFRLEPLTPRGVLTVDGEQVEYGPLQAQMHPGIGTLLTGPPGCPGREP

[3] = target: T1, Sphingosine kinase 2 (Homo sapiens); settings: at 1 µM
[4] = target: Casein kinase II subunit alpha (Homo sapiens) (UniProt P68400); settings: at 0.1 µM
Chain of Casein kinase II subunit alpha (Homo sapiens) (P68400 whole entry, looked up): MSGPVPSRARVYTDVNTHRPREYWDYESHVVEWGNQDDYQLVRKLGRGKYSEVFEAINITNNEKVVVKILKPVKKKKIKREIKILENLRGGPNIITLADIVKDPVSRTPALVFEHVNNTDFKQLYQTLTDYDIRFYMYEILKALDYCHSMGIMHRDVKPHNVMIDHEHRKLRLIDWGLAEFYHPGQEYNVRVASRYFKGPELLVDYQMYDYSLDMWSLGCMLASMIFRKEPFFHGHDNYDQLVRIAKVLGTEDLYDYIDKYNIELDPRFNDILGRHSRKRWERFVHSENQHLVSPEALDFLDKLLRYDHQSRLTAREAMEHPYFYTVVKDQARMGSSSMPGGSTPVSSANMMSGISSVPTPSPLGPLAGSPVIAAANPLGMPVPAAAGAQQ

[5] = target: Casein kinase II subunit alpha (Homo sapiens) (UniProt P68400); settings: at 1 µM
[6] = target: T2, Inhibitor of nuclear factor kappa-B kinase subunit alpha (Homo sapiens) (UniProt O15111); settings: at 0.1 µM
T2 sequence (whole entry): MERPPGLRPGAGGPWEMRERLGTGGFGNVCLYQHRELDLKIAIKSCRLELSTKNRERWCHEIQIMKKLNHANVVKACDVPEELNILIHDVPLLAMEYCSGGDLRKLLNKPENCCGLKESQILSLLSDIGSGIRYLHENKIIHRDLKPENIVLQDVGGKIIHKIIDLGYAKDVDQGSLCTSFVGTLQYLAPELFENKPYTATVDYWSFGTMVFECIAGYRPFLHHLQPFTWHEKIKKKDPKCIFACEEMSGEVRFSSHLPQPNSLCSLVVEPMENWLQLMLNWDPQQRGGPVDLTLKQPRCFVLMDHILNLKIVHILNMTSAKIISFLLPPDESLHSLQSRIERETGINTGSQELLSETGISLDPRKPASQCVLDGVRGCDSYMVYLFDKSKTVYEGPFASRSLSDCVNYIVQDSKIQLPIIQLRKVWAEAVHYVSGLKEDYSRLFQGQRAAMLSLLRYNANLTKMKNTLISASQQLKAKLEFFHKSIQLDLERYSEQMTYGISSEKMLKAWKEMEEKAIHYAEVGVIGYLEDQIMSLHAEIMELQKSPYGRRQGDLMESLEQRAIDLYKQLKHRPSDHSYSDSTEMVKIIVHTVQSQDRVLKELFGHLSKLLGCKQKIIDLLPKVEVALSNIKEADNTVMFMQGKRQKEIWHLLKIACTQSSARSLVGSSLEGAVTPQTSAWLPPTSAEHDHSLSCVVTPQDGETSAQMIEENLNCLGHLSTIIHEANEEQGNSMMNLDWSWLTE

[7] = target: T2, Inhibitor of nuclear factor kappa-B kinase subunit alpha (Homo sapiens); settings: at 1 µM
[8] = target: T3, Inhibitor of nuclear factor kappa-B kinase subunit beta (Homo sapiens) (UniProt O14920); settings: at 0.1 µM
T3 sequence (whole entry): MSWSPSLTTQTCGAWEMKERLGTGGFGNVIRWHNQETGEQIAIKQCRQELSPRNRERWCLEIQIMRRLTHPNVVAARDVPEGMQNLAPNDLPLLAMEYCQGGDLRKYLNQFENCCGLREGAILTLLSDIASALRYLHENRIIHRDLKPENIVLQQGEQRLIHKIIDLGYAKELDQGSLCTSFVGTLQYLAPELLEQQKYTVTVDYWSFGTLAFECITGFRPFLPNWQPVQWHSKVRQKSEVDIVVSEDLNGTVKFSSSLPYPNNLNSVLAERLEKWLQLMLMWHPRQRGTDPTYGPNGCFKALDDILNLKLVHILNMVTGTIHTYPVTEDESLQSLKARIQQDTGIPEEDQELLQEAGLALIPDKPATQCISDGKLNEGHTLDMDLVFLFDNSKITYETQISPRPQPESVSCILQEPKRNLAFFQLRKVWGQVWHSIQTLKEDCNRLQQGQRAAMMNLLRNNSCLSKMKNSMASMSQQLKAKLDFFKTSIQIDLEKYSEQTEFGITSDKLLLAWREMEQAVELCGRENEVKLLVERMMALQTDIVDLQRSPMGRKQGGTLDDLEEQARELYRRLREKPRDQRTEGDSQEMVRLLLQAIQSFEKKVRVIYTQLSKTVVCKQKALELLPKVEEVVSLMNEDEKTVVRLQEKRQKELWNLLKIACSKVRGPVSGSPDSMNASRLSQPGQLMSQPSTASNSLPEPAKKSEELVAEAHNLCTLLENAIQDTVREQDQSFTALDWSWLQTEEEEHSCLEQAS

[9] = target: T3, Inhibitor of nuclear factor kappa-B kinase subunit beta (Homo sapiens); settings: at 1 µM
[10] = target: T4, Inhibitor of nuclear factor kappa-B kinase subunit epsilon (Homo sapiens) (UniProt Q14164); settings: at 0.1 µM
T4 sequence (whole entry): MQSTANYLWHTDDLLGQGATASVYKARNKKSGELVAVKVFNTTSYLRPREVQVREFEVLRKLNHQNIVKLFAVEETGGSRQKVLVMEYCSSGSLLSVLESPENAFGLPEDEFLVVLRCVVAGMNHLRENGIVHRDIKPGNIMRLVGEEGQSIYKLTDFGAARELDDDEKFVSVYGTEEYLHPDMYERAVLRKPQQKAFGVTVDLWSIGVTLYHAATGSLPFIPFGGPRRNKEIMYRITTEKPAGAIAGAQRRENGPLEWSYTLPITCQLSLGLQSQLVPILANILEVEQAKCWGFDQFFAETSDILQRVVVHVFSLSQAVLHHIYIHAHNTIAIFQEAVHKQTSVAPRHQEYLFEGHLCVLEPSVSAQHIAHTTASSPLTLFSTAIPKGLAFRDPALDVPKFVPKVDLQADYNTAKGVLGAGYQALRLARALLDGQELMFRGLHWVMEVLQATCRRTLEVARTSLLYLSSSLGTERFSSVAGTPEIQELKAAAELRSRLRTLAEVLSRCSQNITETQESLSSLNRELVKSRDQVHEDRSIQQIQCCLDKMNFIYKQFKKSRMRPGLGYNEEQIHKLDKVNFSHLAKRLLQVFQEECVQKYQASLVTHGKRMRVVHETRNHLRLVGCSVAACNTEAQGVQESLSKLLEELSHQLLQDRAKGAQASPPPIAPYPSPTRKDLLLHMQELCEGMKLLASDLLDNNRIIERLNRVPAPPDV

[11] = target: T4, Inhibitor of nuclear factor kappa-B kinase subunit epsilon (Homo sapiens); settings: at 1 µM
[12] = target: T5, Serine/threonine-protein kinase Nek1 (Homo sapiens) (UniProt Q96PY6); settings: at 0.1 µM
T5 sequence (whole entry): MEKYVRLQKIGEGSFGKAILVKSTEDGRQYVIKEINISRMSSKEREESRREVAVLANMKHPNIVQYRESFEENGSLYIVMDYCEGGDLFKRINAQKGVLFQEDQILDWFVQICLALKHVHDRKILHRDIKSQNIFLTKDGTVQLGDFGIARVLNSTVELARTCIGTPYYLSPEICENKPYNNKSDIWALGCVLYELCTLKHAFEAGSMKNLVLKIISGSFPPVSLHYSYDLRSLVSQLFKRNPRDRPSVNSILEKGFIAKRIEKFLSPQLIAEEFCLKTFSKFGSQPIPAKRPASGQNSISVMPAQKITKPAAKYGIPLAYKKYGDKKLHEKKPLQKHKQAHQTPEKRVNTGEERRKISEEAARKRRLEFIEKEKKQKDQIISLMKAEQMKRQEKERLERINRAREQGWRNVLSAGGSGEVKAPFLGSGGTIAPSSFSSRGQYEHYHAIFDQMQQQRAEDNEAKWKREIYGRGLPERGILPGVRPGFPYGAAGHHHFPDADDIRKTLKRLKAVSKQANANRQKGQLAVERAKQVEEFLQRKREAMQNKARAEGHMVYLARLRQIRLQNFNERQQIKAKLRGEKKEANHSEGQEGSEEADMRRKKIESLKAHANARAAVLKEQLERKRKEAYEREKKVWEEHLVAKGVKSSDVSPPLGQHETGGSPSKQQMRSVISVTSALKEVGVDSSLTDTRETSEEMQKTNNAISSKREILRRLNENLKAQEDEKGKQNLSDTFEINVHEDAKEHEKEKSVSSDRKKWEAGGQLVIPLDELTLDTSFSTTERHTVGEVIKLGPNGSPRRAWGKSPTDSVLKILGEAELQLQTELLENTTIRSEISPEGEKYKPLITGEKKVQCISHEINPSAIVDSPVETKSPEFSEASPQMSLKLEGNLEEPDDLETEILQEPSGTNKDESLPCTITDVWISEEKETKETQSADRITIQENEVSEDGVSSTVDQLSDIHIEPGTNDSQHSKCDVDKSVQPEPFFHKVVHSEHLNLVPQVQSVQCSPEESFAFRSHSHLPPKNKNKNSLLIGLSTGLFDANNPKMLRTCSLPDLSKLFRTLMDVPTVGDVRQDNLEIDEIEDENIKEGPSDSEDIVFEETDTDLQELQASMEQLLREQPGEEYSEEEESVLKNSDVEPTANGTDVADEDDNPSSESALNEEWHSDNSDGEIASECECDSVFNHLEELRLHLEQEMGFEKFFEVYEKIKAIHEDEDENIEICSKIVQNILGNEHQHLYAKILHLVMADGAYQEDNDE

[13] = target: T5, Serine/threonine-protein kinase Nek1 (Homo sapiens); settings: at 1 µM
[14] = target: T6, Serine/threonine-protein kinase Nek2 (Homo sapiens) (UniProt P51955); settings: at 0.1 µM
T6 sequence (whole entry): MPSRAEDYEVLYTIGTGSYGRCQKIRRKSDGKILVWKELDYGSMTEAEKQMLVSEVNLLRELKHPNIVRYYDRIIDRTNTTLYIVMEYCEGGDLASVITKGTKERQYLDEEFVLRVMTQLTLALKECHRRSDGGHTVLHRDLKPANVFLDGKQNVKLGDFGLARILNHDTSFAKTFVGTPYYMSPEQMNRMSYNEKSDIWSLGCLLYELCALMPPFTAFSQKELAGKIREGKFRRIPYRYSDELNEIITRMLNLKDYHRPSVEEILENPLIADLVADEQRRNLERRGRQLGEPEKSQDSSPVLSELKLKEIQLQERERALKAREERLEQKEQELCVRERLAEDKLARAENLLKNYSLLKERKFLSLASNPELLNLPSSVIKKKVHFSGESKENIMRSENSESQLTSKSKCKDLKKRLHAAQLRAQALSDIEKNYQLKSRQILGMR

[15] = target: T6, Serine/threonine-protein kinase Nek2 (Homo sapiens); settings: at 1 µM
[16] = target: Serine/threonine-protein kinase Nek6 (Homo sapiens) (UniProt Q9HC98); settings: at 0.1 µM
Chain of Serine/threonine-protein kinase Nek6 (Homo sapiens) (Q9HC98 whole entry): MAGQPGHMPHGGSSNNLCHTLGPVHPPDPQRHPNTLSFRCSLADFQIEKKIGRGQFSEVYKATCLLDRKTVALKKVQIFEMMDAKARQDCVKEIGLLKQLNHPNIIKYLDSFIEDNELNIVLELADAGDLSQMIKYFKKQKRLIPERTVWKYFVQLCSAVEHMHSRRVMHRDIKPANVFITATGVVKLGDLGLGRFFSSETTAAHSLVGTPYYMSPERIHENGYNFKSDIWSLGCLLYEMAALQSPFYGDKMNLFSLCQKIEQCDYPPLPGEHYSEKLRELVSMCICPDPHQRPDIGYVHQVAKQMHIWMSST

[17] = target: Serine/threonine-protein kinase Nek6 (Homo sapiens) (UniProt Q9HC98); settings: at 1 µM
[18] = target: Serine/threonine-protein kinase Nek7 (Homo sapiens) (UniProt Q8TDX7); settings: at 0.1 µM
Chain of Serine/threonine-protein kinase Nek7 (Homo sapiens) (Q8TDX7 whole entry, looked up): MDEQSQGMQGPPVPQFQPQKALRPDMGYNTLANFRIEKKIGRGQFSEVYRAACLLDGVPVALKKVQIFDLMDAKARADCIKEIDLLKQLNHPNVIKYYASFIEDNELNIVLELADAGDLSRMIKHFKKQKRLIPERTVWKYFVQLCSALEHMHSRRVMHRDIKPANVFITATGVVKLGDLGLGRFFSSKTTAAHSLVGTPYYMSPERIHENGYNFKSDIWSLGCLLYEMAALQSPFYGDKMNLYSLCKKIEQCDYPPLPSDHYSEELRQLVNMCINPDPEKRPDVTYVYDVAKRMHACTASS

[19] = target: Serine/threonine-protein kinase Nek7 (Homo sapiens) (UniProt Q8TDX7); settings: at 1 µM
[20] = target: T7, Serine/threonine-protein kinase Nek9 (Homo sapiens) (UniProt Q8TD19); settings: at 0.1 µM;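 note: reported value is the mean percent inhibition of NEK9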
T7 sequence (whole entry): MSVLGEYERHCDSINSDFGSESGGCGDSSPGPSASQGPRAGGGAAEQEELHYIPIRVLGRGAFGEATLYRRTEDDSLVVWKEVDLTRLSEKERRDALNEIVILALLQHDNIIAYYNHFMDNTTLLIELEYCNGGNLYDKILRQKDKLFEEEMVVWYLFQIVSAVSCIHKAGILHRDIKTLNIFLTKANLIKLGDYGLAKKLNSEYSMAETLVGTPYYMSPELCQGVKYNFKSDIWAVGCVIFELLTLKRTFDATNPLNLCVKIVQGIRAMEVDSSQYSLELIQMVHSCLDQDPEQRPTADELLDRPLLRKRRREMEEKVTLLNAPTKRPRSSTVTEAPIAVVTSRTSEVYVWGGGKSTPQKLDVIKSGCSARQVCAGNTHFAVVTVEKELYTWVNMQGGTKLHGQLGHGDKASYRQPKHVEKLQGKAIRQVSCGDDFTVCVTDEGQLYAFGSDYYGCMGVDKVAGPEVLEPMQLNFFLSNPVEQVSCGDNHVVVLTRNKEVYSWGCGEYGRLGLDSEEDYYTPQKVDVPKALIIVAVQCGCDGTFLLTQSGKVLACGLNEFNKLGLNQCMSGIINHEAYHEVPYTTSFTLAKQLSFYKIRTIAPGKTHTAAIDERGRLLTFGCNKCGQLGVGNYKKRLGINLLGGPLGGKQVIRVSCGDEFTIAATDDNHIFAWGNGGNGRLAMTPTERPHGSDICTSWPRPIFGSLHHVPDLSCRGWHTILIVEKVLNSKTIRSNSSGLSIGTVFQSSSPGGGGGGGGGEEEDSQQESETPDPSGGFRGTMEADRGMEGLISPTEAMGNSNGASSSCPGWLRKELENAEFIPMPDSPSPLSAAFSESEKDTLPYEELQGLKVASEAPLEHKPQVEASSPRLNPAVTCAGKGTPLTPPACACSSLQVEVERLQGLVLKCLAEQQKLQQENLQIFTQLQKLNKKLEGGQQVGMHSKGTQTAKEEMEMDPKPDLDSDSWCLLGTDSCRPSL

Chain of Sphingosine kinase 1 (Homo sapiens) (Q9NYA1 whole entry): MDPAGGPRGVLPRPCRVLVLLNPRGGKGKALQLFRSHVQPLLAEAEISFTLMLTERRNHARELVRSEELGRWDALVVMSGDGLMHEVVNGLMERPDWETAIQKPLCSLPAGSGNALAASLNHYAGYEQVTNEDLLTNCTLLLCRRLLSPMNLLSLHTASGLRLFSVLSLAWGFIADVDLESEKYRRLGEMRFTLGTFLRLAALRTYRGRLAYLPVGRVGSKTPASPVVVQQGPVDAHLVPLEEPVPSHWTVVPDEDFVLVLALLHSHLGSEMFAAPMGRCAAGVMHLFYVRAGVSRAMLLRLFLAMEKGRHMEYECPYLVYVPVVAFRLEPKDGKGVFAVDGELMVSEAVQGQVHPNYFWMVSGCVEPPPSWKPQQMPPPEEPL

SMILES: CN1CCN(C(=O)c2ccc(NC(=O)Nc3ccc(N(C)c4ccnc(Nc5ccc(CS(C)(=O)=O)cc5)n4)cc3)cc2)CC1
- inhibition [1]: 2.73%
- inhibition [2]: 0%
- inhibition [3]: -0.74%
- inhibition [4]: 7.1%
- inhibition [5]: 2.55%
- inhibition [6]: 3.61%
- inhibition [7]: 9.53%
- inhibition [8]: 3.95%
- inhibition [9]: 5.76%
- inhibition [10]: 4.12%
- inhibition [11]: 14.2%
- inhibition [12]: 5.21%
- inhibition [13]: 29.1%
- inhibition [14]: 2.78%
- inhibition [15]: 3.14%
- inhibition [16]: 1.8%
- inhibition [17]: -1.02%
- inhibition [18]: 2.05%
- inhibition [19]: 5.08%
- inhibition [20]: 6.54%
